# Bioassay records: PubChem, National Center for Advancing Translational Sciences (NCATS)
# BCR signal inh: chronic active BCR signaling inhibition. ABC-DLBCL IkBa-CBG/CBR reporter, luminescence ratio, 4 h. Potency, µM (highest dose often 46.1 µM), for inactives: at the top dose activity change, negative = inhibition, most hits filed as inhibitors. actives 0.05% (n = 340,000). AID 493014; active = well fitted inhibition curve with a large enough effect in the signal ratio, with a control signal flat, not every such curve was filed as active; inconclusive = small, poorly fitted or top-dose-only effect, or effect the other way, or a change in a side signal; the % refers to the signal ratio;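 also: potency is read from the fitted curve at half-maximal effect; plate controls were basal doxycycline-induced cells for no effect and cells given 10 µM MG132 for full effect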
#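 TMD8 ABC-DLBCL cells carrying doxycycline-inducible green luciferase fused to IkappaBalpha plus unfused red luciferase were exposed to compounds (up to 46 uM) for 4 hrs at 37C. Activity came from the overlap-corrected green/red luminescence ratio.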
# MCF10A rereplic: DNA re-replication induction in MCF 10a cells; MCF 10A DNA re-replication, Hoechst nuclear intensity, 48 h; Potency, µM (top dose mostly 46.1 µM), inactives show at the highest dose activity, positive = re-replication, most hits filed as activators; actives 2.9% (n = 350,000); also: potency is read from the fitted curve at half-maximal effect; % of control where 0% means no effect; nearly all actives have a fitted effect of over 50% in size
# Giardia kill: Giardia lamblia killing; Giardia lamblia trophozoite viability; activity change, % at 7.66 µM, hits read low; actives 0.15% (n = 340,000); in the data active = activity change below about -80%; inconclusive = between about -30% and that limit;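 also: parasites exposed to compound for two days anaerobically before the ATP read; % is scaled to controls: 0 for no effect and ±100 for the full control effect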
#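 Media and compound were dispensed first, then trophozoites at 100 cells/well; plates sat 48 hrs at 37 deg C without oxygen before ATP luminescence reagent was added and read after 15-30 min at room temperature.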
# VP16 counter: Gal4-VP16 reporter inhibition counter-screen; Potency, µM (highest dose often 53.6 µM), inactives show top-dose activity, negative = inhibition, actives largely listed as inhibitors; AID 2546; Drosophila S2 Gal4-VP16 UAS-luciferase, luminescence, 20 h; actives 3.5% (n = 310,000);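 also: Gal4-VP16 expression switched on by copper sulfate through the metallothionein promoter; potency is read from the fitted curve at half-maximal effect; % is scaled to controls: 0 for no effect and ±100 for the full control effect; nearly all actives have a fitted effect of over 50% in size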
# SW480 rerep: inducers of DNA re-replication in SW480 colon cancer cells; actives 1.8% (n = 340,000); Potency, µM (top dose mostly 46.1 µM), without a hit: at the highest dose re-replication activation, actives largely listed as activators; SW480 DNA re-replication, Hoechst DNA content imaging, 48 h; also: potency is read from the fitted curve at half-maximal effect; % of control where 0% means no effect; nearly all actives have a fitted effect of over 55% in size
#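 DNA re-replication was detected as more nuclei of elevated Hoechst intensity after 48 hr exposure to compound (23 nL pinned per well of 250 cells).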
# RORg inh: inhibitors of mouse ROR gamma transcriptional activity; P51450; Drosophila S2 Gal4-RORgamma UAS-luciferase reporter, 20 h; Potency, µM (highest dose often 53.6 µM), for the others: at the highest dose activity change, negative = inhibition, actives largely listed as inhibitors; actives 5.4% (n = 310,000); AID 2551; also: potency is read from the fitted curve at half-maximal effect; % is scaled to controls: 0 for no effect and ±100 for the full control effect; nearly all actives have a fitted effect of over 60% in size
# Target sequence (P51450 whole entry, looked up, the tested form may be a part): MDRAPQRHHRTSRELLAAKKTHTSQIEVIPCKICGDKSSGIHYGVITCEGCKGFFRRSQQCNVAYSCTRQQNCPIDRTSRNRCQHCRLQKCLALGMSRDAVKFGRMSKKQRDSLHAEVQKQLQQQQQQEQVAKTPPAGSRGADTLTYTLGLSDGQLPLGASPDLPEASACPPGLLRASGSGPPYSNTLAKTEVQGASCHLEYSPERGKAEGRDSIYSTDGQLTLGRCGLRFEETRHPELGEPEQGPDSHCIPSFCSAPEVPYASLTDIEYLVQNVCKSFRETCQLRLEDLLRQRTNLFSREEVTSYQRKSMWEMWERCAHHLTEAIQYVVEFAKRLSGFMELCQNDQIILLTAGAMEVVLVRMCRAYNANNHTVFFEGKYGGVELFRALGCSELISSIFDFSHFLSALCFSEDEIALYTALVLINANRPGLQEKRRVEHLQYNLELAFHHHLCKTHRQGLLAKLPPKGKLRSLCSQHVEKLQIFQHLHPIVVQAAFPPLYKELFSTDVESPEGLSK
#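 Schneider cells (Drosophila), stable Gal4 DBD–ROR gamma + UAS-luc; 1 hr cmpd preincubation; Cu2+ induction 700 uM final; 20 hr ambient; luminescence.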
# The depositor's hits bear a star; ? = inconclusive; · = no result shown; [ ] = dose if it differs, or a comment. The list is not random: actives were taken first. Their share in the collection is about 8.3%. Unless noted, calls follow the shape of the dose curve; as a rule, active = well fitted curve in the direction sought with a large enough effect; inconclusive = small, poorly fitted or top-dose-only effect, or another doubt; inactive = no such curve, though single readings can be large; an effect the other way counts as inactive or inconclusive.
SMILES,BCR signal inh,MCF10A rereplic,Giardia kill,VP16 counter,SW480 rerep,RORg inh
CCOC(=O)c1ccc2c(c1)N(Cc1ccccc1C)C(=O)c1ccccc1S2=O (centres undefined),1%,2%,16,22µM*,7%,-20%
CCOC(=O)c1ccc(NC(=O)COc2cccc3c(=O)n(C)ccc23)cc1,18%,·,·,·,·,·
c1ccc(C2CSc3ccccc3N2)cc1 (centres undefined),-1%,1%,-16,-3%,7%,-11%
O=C1NC(=Nc2ccccc2)SC1Cc1cccc(Cl)c1Cl (centres undefined),?,23%,-20,?,3%,?
NNC(=O)CC12CC3CC(C1)CC(n1ncnn1)(C3)C2,0%,4%,10,-7%,5%,-21%
CCCCn1c(-c2cccnc2)nc2cc3[nH]c(=O)c(C(C)C)nc3cc21,?,21%,-9,-5%,-4%,18%
O=C(CN1CCN(C(C(=O)Nc2cc(C(F)(F)F)ccc2Cl)c2ccccc2)CC1)NC1CC1 (centres undefined),·,3%,19,·,-9%,·
OC1(c2ccccc2)CC(c2ccccc2)c2ccccc2O1 (centres undefined),·,225%,-4,·,?,·
COc1ccc(-c2csc(NC(=S)NC(=O)c3cccs3)n2)cc1OC,-12%,?,-23,14µM*,-12%,4.5µM*
CN1CCN(NC(=O)Nc2ccc(Br)cc2Cl)CC1,?,5%,23,-4%,-7%,-1%
NC(=O)N1N=C2/C(=C/c3ccccc3)CCCC2C1c1ccccc1 (centres undefined),1%,8.2µM*,-6,-14%,18%,1%
CSc1ncccc1C(=O)Nc1ccc(S(=O)(=O)NC2=NCCCCC2)cc1,-3%,9%,15,18%,-8%,15%
Cc1ccc(NC(=S)N(CCN(C)C)C(C)c2ccco2)cc1Cl (centres undefined),4%,-2%,?,?,-4%,13µM*
Cc1cc(C)c(C)c(S(=O)(=O)N2CCC(C(=O)N3CC(C)CC(C)C3)CC2)c1C (centres undefined),3%,?,-5,·,7%,·
O=C(COC(=O)c1cccs1)Nc1ccc(Cl)cn1,5%,-3%,-1,·,-4%,·
CCOC(=O)/C(N=Nc1c(C)n(C)n(-c2ccccc2)c1=O)=C(\C)O,?,-27%,-8,0%,0%,-17%
Cc1cc(C)n2c(SCC(=O)Nc3ccccc3C#N)nnc2n1,1%,0%,-12,·,-16%,·
O=C(NNC(=O)c1ccc2ccccc2c1O)c1cccs1,?,12%,2,?,?,16µM*
O=C(COC(=O)c1cc(Br)ccc1O)c1ccc(F)cc1,?,?,12,·,1%,·
COc1ccc(-c2cc(C(=O)N/N=C(\C)c3ccco3)c3ccccc3n2)c(OC)c1,1%,13%,16,-30%,6%,6.3µM*
O=C(COC(=O)c1ccc2c(c1)OCCO2)NCCc1ccccc1,0%,-2%,3,·,-6%,·
CCC1=C(c2cc(OC)c(OC)c(OC)c2)C2(CCCC2)C(=O)O1,-1%,?,?,8%,-6%,-11%
O=C(O)c1cc(N/N=C/C=C/c2ccccc2)ccc1Cl,?,21µM*,6,6%,-8%,35%
Cc1ccc(/C=N/NC(=O)c2ccc3ccccc3c2)s1,?,4.6µM*,25,5µM*,4.1µM*,3.5µM*
Cc1noc(C(=O)NC2CCCCC2)c1Cl,?,-8%,-20,6%,41%,-1%
SMILES,BCR signal inh,MCF10A rereplic,Giardia kill,VP16 counter,SW480 rerep,RORg inh
Cc1cc2c(cc(C(=O)OCC(=O)NC3CCCCC3)n2C)o1,·,26µM*,2,·,?,·
Cc1ccc(C(=O)N/N=C/C=C/c2ccccc2)cc1,-2%,?,8,7.9µM*,-10%,3.2µM*
O=C1/C(=C/c2ccc([N+](=O)[O-])cc2)C=C(c2ccccc2)N1c1ccc(O)cc1,?,18µM*,-6,-2%,?,26%
CN(C)S(=O)(=O)c1ccccc1N=C=S,1%,-1%,-22,-14%,21%,4%
O=C1NC(=Nc2ccccc2)SC1Cc1ccccc1 (centres undefined),?,-5%,5,0%,5.8µM*,-12%
c1ccc2sc(SN3CCOCC3)nc2c1,1%,1%,5,7.1µM*,-2%,10µM*
Cc1cccn2cc(-c3ccccc3)nc12,-3%,-6%,-4,-26%,-5%,11µM*
COc1cccc(/C=C2\SC(=S)N(CCCC(=O)N3CCCCC3)C2=O)c1,?,28%,-19,13µM*,?,4.5µM*
COc1ccc(NC(=O)C(c2ccccc2)N2CCN(c3ccccn3)CC2)cc1Cl (centres undefined),?,-5%,14,-2%,?,31%
COc1ccc(N(CC(=O)Nc2cc(Cl)ccc2C)S(=O)(=O)c2c(C)noc2C)cc1,?,4.1µM*,-18,5%,-3%,1%
O=C(NCC(c1cccs1)N1CCOCC1)c1cc(S(=O)(=O)N2CCOCC2)c(Cl)cc1Cl (centres undefined),7%,4%,14,·,?,·
CCOc1ccc(S(=O)(=O)N2CCN(CC)CC2)cc1NC(=O)c1ccccc1F,3%,20%,-12,12%,3%,-4%
CN(C)CCCNc1cc(Cl)c(S(=O)(=O)N2CCCCC2)cc1C(=O)O,-1%,2.6µM*,2,-10%,-3%,14%
O=[N+]([O-])c1nn(-c2ccc3c(c2)OCCO3)n(O)c1=NC1CCN(Cc2ccccc2)CC1,-1%,15%,-82*,?,7.3µM*,-21%
Cc1sc(NC(=O)c2c(F)cccc2F)nc1-c1ccccc1,?,?,-13,-8%,?,?
Cc1cc(C(=O)CCC(=O)NCC(=O)Nc2c(C)cccc2C)c(C)s1,-1%,?,16,·,-1%,·
Cc1cccc(C(=O)Oc2ccc3ccc(O)cc3c2)c1,-1%,0%,20,-8%,?,-29%
CCc1ccc(/C=C2/SC(=S)N(CCC(=O)Nc3cccnc3)C2=O)cc1,?,-1%,-12,·,-12%,·
CC(C)CC(=O)C(=O)O,·,-7%,6,·,5%,·
Cc1nc(NC(=O)c2ccc(-c3cc4ccccc4oc3=O)cc2)ccc1Br,-2%,-2%,-6,3%,1%,28%
O=C(CCC1CCCC1)Nc1cc(C(F)(F)F)ccc1N1CCOCC1,6%,-8%,-15,·,3.7µM*,·
COc1ccc(N2CC(NC(=O)COc3cccc(C)c3)CC2=O)cc1OC (centres undefined),4%,·,·,·,·,·
Cc1ccn2cc(C34CC5CC(CC(C5)C3)C4)nc2c1,9%,?,-11,?,21µM*,?
